KinaseGlo FLuc: Kinase-Glo luciferase inhibition (counter-screen). Q27757. Kinase-Glo luciferase, ATP luminescence, 8 min. Potency, µM (highest dose often 38.3 µM), inactives show at the highest dose activity change, negative = inhibition, most hits filed as inhibitors. hit rate 0.28% among 200,000; note: % is set by controls: 0 for no effect and ±100 for the full control effect; nearly all actives have a fitted effect of over 60% in size
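Compound is pinned into ATP-containing buffer (10 uM ATP, imidazole pH 7.2, 7 mM MgCl2). Kinase-Glo luciferase reagent is then added. Light output is recorded following an 8-min room-temperature incubation.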
SMN2 splice enh: SMN2 splice variant enhancement. HEK293 SMN2-luciferase splicing reporter, luminescence, 30-36 h. Potency, µM (series often up to 46.1 µM), without a hit: top-dose activity change, positive = activation, most hits filed as activators. hit rate 2.8% among 210,000. AID 1458; note: % of control where 0% means no effect; nearly all actives have a fitted effect of over 55% in size
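HEK293 cells carry an SMN2 […]–luciferase reporter in which exon 7 inclusion puts luciferase in frame. Cells were plated 10-12 h before compound addition, then incubated 30-36 h at 37C. ONE-Glo luminescence was read; sodium butyrate at 4.5 mM final served as control.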
Rab9 promoter act: activators of Rab9 promoter. Potency, µM (series often up to 9.22 µM), without a hit: at the highest dose activation, negative = inhibition, most hits filed as activators. Huh7 Rab9 promoter-luciferase reporter, luminescence, 24 h. hit rate 2.8% among 320,000; note: % of control where 0% means no effect; nearly all actives have a fitted effect of over 60% in size
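Steps: seed 1500 Huh7 Rab9-luc cells per well, rest 2 h at 37 °C; add compound in DMSO; incubate 24 h; add luciferase reagent, 10 min ambient; read luminescence.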
ELG1 genotox: genotoxicity induction in ELG1-luciferase HEK293T cells. hit rate 1.3% among 330,000. HEK293T ELG1-luciferase reporter, luminescence, 16 h. AID 504466. Potency, µM (series often up to 46 µM), for inactives: at the highest dose activity change, positive = activation, actives largely listed as activators; note: % of control where 0% means no effect; nearly all actives have a fitted effect of over 60% in size
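HEK293T cells expressing luciferase-tagged ELG1 were exposed to compound or DMSO vehicle for 16 hr at 37 °C and 5% CO2. Luciferase activity was then measured with ONE-Glo after 30 min at room temperature.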
FLuc counter: counter-screen for miR-21 project: firefly luciferase inhibitors or activators; purified FLuc, Km substrates, luminescence inhibition; Potency, µM (titrated, usually from 57.5 µM), for inactives: at the top dose activity change, negative = inhibition, actives largely listed as inhibitors; hit rate 6.9% among 360,000;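 note: plate controls were vehicle for no effect and reference inhibitor for full effect; nearly all actives have a fitted effect of over 55% in size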
Target sequence (P08659 whole entry, looked up): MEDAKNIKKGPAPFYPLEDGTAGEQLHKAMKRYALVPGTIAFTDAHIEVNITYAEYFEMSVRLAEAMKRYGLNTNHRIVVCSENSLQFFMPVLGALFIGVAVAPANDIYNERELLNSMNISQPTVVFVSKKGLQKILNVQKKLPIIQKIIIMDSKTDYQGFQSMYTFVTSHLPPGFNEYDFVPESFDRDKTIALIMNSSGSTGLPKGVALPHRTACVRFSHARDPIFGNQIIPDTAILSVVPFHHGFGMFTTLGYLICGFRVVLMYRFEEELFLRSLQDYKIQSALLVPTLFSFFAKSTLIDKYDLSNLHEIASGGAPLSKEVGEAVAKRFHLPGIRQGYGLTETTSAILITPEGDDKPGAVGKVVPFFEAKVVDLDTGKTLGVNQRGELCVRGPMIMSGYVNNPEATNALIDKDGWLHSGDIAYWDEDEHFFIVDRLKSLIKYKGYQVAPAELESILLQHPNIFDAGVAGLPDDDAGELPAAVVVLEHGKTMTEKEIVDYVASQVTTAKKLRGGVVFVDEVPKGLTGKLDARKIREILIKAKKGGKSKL
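Biochemical qHTS of compounds, final roughly 60 µM downward over six points, against 10 nM purified firefly luciferase using Km concentrations of substrates (10 uM D-luciferin, 10 uM ATP) in Tris acetate pH 7.5 buffer; luminescence output.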
NPC1 promoter act: activates the NPC1 promoter; Huh7 NPC1 promoter luciferase reporter, 24 h; Potency, µM (titrated, usually from 9.22 µM), for inactives: at the highest dose activation, most hits filed as activators; hit rate 2.4% among 320,000; note: % of control where 0% means no effect; nearly all actives have a fitted effect of over 60% in size
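Luciferase expression driven by the NPC1 promoter was measured in stably transfected Huh7 cells after a 24 h compound incubation, using a luciferase reagent and a luminescence read.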
An asterisk follows results filed as active; ? = inconclusive; / = not tested or not shown; [ ] = remark or other dose. Most compounds without a hit are left out; they make up all but 7.3% or so of the library. Calls come from the whole dose curve; as a rule, active = well fitted curve in the direction sought with a large enough effect; inconclusive = small, poorly fitted or top-dose-only effect, or another doubt; inactive = no such curve, though single readings can be large; an effect the other way counts as inactive or inconclusive. Potency is the fitted concentration of half-maximal effect.

SMILES	KinaseGlo FLuc	SMN2 splice enh	Rab9 promoter act	ELG1 genotox	FLuc counter	NPC1 promoter act
Nc1c(C(=O)Nc2ccc3c(c2)OCCO3)nnn1Cc1ccc(Br)cc1	/	/	1.1µM*	?	?	1.6µM*
CSc1nc(N)n2nc(C(C)(C)C)cc2n1	/	/	-1%	6%	17µM*	9%
O=C(N/N=C/C(Br)=C\c1ccccc1)c1ccco1	/	/	4µM*	?	3µM*	2.5µM*
COc1ccc(-n2nc(C(=O)NCC(=O)NC3CCCC(C)C3C)c3ccccc3c2=O)cc1 (configuration not stated)	/	/	2%	-21%	?	-1%
CCCCc1nc2cc(C(=O)N3CCCCC3CC(=O)OCC)ccc2o1 (configuration not stated)	/	/	?	-1%	3%	23%
COCCn1c(C)cc(/C=N/NC(=O)c2cccnc2)c1C	-1%	19%	28%	12%	?	17%
Cc1cc(C(=O)Nc2ccc(Cl)cc2)c(C)n1Cc1cccs1	/	/	0.32µM*	2.3µM*	0.6µM*	0.71µM*
Cc1ccc(C)c(Nc2cc(C)nc3ncnn23)c1	/	/	0.1µM*	18%	0%	?
CCOc1ccc(NC(=O)Nc2ccc(Cc3ccncc3)cc2)cc1	/	/	1%	-1%	0%	1%
O=C(O)Cc1ccc(NC(=O)c2ccc3c(c2)C(=O)N(CC2CCCO2)C3=O)cc1 (configuration not stated)	/	/	-4%	15%	-1%	10%
COc1ccc(OC)c(CNS(=O)(=O)c2ccc3c(c2)CCCN3C(C)=O)c1	/	/	/	/	-6%	/
CCC(Oc1ccccc1)C(=O)Nc1ccc(O)c(-c2nc3cc(C)ccc3o2)c1 (configuration not stated)	/	/	/	/	15µM*	/
CCOC(=O)c1ccc(N/C=C\C(=O)c2cccc(OC)c2)cc1	?	?	?	16%	3µM*	?
COc1ccc(OC)c2sc(N3CCN(C(=O)c4ccc5c(c4)CCCC5)CC3)nc12	/	/	/	/	-18%	/
Cc1oc2ccc(O)c(CN3CCN(Cc4ccccc4)CC3)c2c1C(=O)Nc1cccc(Cl)c1C	/	-7%	/	/	-2%	/
Cn1nnc(NC(=O)c2ccc3ccccc3c2)n1	-1%	4%	27%	17%	15µM*	12%
O=C(CSc1ccccc1)Nc1ccc(N2CCOCC2)c(F)c1	/	/	3.2µM*	?	?	3.5µM*
Cc1c(CC(=O)NCC(=O)O)c(=O)oc2cc3oc4c(c3cc12)CCCC4	/	/	-2%[1.84 µM]	-1%	15µM*	-10%
COc1ccc(NC(=S)N2CCC(c3ccc(C)cc3)C2)cc1 (configuration not stated)	/	/	5%	7%	?	-1%
CC(C)c1cnc2c(c1SCc1cccc(C(F)(F)F)c1)c(=O)n(C)c(=O)n2C	/	/	/	/	-7%	/
O=C(N/N=C/C(Br)=C/c1ccccc1)c1cccnc1	/	/	12%	?	13µM*	1%
O=C1CN2CCN(CC2)CC(=O)Nc2ccc(cc2)S(=O)(=O)c2ccc(cc2)NC(=O)CN2CCN(CC2)CC(=O)Nc2ccc(cc2)S(=O)(=O)c2ccc(cc2)N1	-3%[7.66 µM]	-8%[9.22 µM]	/	/	/	/
N/C(=N\OC(=O)c1ccc(Br)cc1)c1cccc([N+](=O)[O-])c1	/	/	28%	?	0.85µM*	?
S=C1CCC(c2ccc(Cl)cc2)=NN1c1ccccc1	/	/	-1%	-3%	-1%	2%
O=C(COc1ccc2ccccc2c1Br)Nc1ccncc1	/	/	-11%	8%	12µM*	-14%
O=C(Nc1ccc(F)cc1)Nc1nnc(SCC(=O)N2CCCCC2)s1	/	/	/	/	5%	/
CC(=O)c1cccc(S(=O)(=O)NCC2CCCCC2)c1	-3%	?	?	0%	-1%	0.0005µM*
Cc1nc2cc(NC(=O)N3c4ccccc4CC3C)ccc2n1C (configuration not stated)	-7%	2.8µM*	0.45µM*	?	1.7µM*	0.5µM*
O=C(Nc1ccc(Cl)cn1)c1ccc2c(Cl)c3c(nc2c1)CCC3	/	/	?	?	0.19µM*	0.32µM*
NC(=S)N/N=C/c1cn(-c2ccccc2)nc1-c1cccnc1	/	/	12%	7%	6µM*	15%
